Screening data from PubChem.
DRD3 antagonist: qHTS of D3 Dopamine Receptor Antagonist: qHTS. actives 2.5% (n = 360,000). D(3) dopamine receptor (Homo sapiens), P35462. D3R cells, DiscoveRx beta-arrestin luminescence, antagonist mode; active compounds read low. max response, negative = inhibition, %; in the data active means max response below about -50%; inconclusive means no clear call, values can overlap the other calls
Target sequence (P35462 whole entry, looked up): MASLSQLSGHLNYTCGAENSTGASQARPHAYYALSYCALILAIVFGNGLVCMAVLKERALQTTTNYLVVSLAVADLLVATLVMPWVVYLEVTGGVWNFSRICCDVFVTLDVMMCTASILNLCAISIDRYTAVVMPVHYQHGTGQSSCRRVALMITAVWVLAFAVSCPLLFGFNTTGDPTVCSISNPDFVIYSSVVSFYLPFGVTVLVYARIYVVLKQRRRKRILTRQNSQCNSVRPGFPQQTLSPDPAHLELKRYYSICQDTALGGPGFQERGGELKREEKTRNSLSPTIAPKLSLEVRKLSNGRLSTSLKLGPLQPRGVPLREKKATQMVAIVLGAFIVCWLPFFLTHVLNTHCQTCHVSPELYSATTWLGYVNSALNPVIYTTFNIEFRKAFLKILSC
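Cells plated overnight at 1500 cells/well, then exposed to library compounds with dopamine controls for 90 minutes at 37 degrees C. DiscoveRx reagent added for 30–60 minutes at room temperature; luminescence read, quantitative HTS format.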
IL1B secr inh: qHTS for Inhibitors of Inflammasome Signaling: IL-1-beta AlphaLISA Primary Screen. THP-1 LPS/ATP IL-1B secretion, AlphaLISA, 16 h; active compounds read low. activity change, % at 57.5 µM. actives 4.7% (n = 360,000). AID 743279, 2014; in the data active means activity change below about -50%; inconclusive means mostly about -30% to -49%
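Secreted IL-1B measured by AlphaLISA bead assay after 16 h compound exposure of THP-1 cells; compounds (final up to 57.5 uM) added 1 h before LPS (250 ng/mL) and ATP (1.25 mM) stimulation; lower signal means less secretion.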
TDP1 cell noCPT: qHTS for Inhibitors of human tyrosyl-DNA phosphodiesterase 1 (TDP1): qHTS in cells in absence of CPT | DT40 Tdp1-/- hTDP1 cells, no CPT, ATP luminescence, 48 h | Potency, µM (series often up to 46.2 µM), hits mostly inhibitors | actives 15% (n = 420,000) | AID 686978, 2013; further: nearly all actives have a fitted effect of over 55% in size
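Growth of hTDP1-complemented DT40 Tdp1-knockout cells is measured by ATP luminescence after at least 48 hr compound exposure at 37 °C, with DMSO substituting for the 20 nM CPT used in the parallel screen.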
DT40 TDP1 CPT: qHTS for Inhibitors of human tyrosyl-DNA phosphodiesterase 1 (TDP1): qHTS in cells in presence of CPT. chicken DT40 Tdp1-/-;hTDP1 cells + 20 nM CPT, ATP luminescence, 48 h. Potency, µM (highest dose often 46.2 µM), usual class: inhibitors. actives 12% (n = 420,000); further: nearly all actives have a fitted effect of over 55% in size
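Chicken DT40 Tdp1-/- cells stably complemented with human TDP1 were seeded at 400 cells/well in medium containing 20 nM camptothecin, exposed to pin-transferred compounds, and grown at 37 °C for at least 48 hr. Viability was read as ATP luminescence.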
ClpP mod: qHTS Assay for Activators of ClpP; purified B. subtilis ClpP, FRET peptide cleavage, 20 min; Potency, µM (highest dose often 57.5 µM); ATP-dependent Clp protease proteolytic subunit (Bacillus subtilis (strain 168)), P80244; AID 651965, 2013; actives 1.9% (n = 340,000); active means well fitted falling curve with a large enough effect; inconclusive means small, poorly fitted or top-dose-only effect; inactive means no such curve, though single readings can be large or run the other way; further: the source files actives as falling curves though it sought activators and does not explain the sign; nearly all actives have a fitted effect of over 65% in size
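Purified B. subtilis ClpP, 10 microg/mL final in Tris/HCl pH8 with KCl, BSA, glycerol and Tween-20, cleaved an Abz/nitrotyrosine-quenched decapeptide. Fluorescence (ex 320, em 430) was read at 0 and 20 min at room temperature. Delta was normalized to 5.8 microM ADEP and DMSO/no-enzyme controls.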
DRD3 agonist: qHTS of D3 Dopamine Receptor Agonist: qHTS. D(3) dopamine receptor (Homo sapiens), P35462. D3R DiscoveRx beta-arrestin cells, luminescence, 90 min. max activation, %. actives 0.58% (n = 410,000). AID 652048, 2013; in the data active means max activation above about 30%
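Cells at 1500/well, incubated overnight, then treated with pinned compounds (dopamine as control) for 90 min at 37 degrees C. DiscoveRx reagent added for 30 - 60 minutes at room temperature; luminescence read.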
Numbers stand for hits; i = inactive; ? = inconclusive; nt = no result given; [ ] = another dose, or the depositor's remark. An excerpt weighted towards active compounds, which were near 21% of everything screened. Unless noted, the call rests on the fitted dose curve; in most records, active means well fitted inhibition curve with a large enough effect; inconclusive means small, poorly fitted or top-dose-only effect; inactive means flat fitted curve, though single readings scatter.

SMILES | DRD3 antagonist | IL1B secr inh | TDP1 cell noCPT | DT40 TDP1 CPT | ClpP mod | DRD3 agonist
COc1cccc(CNC(=O)c2ccc(NC(=O)N3CC(C)Sc4ccccc43)cc2)c1 (centres undefined) | nt | nt | 14.6µM | 18.4µM | i | i
CCCN(CC(=O)Nc1ccc(F)c(F)c1F)C(=O)Cc1ccc(OC)c(S(=O)(=O)N2CCOCC2)c1 | i | i | ? | i | i | i
Oc1cccc(/C=N/NC(=S)Nc2cccnc2)c1O | i | -96.0 | 4.61µM | 2.31µM | i | i
Cn1c(=O)[nH]c(=O)c2[nH]cnc21 | nt | nt | i | i | nt | nt
O=C1C2CCCCN2C(=O)N1CCCCN1CCN(c2ccccc2Oc2ccccc2)CC1 (centres undefined) | -104 | i | ? | ? | i | i
Cc1ccc(-n2[nH]c(C)c(/C=N/Nc3ccc([N+](=O)[O-])cc3[N+](=O)[O-])c2=O)cc1 | -56 | i | 15µM | 21µM | i | i
Cc1nc(Nc2ccccc2Cl)sc1C(=O)Nc1ccccc1 | i | ? | 21µM | 18µM | i | i
COc1ccc(Cn2c(=O)c3oc4ccccc4c3n(Cc3cccc(C)c3)c2=O)cc1 | nt | nt | i | i | i | i
COc1ccc2c(c1)C1=NN(/C(C)=C/C(C)=O)C(c3ccc(F)cc3)C1CC2 (centres undefined) | i | i | ? | ? | 20µM | i
O=S1(=O)CC(N2CCC(Cc3ccccc3)CC2)CN1C1CCCCC1 (centres undefined) | -78 | i | ? | ? | i | i
O=C(c1cccc(S(=O)(=O)Nc2ccc(F)cc2)c1)N1CCOCC1 | i | i | i | i | i | i
COc1ccccc1CNS(=O)(=O)c1ccc2c(c1)CC(C)N2C(=O)C1CC1 (centres undefined) | i | i | ? | ? | i | i
c1csc(-c2nnsc2-c2nc3ccccc3[nH]2)c1 | i | i | ? | i | i | i
COC(=O)/C=C1/N/C(=N\c2nc(C)cc(C)n2)N(c2cccc(C)c2)C1=O | i | -69 | ? | ? | i | i
O=C(c1cnccn1)N1CCC2(CC1)CN(c1ccncc1)C2 | nt | nt | i | i | nt | nt
O=C(c1ccco1)N1CCN(c2ncnc3scc(-c4ccc(Cl)cc4)c23)CC1 | i | i | ? | ? | i | i
CCOC(=O)C(=CNc1cc(Cl)c(-c2ccco2)c(Cl)c1)C(=O)OCC | i | i | 12µM | 18µM | ? | i
COc1ccc(NC(=O)N(CCN2CCCC2)Cc2cc3cc(OC)c(OC)cc3[nH]c2=O)cc1 | ? | i | i | i | i | i
Cc1ccc(C)c(N2CCN(C(=O)Nc3cn(CC(C)C)c(=O)c4ccccc34)CC2)c1 | nt | nt | 16µM | 13µM | i | i
OCCN1CCN(C(=S)c2ccc(Cl)c(Cl)c2)CC1 | i | i | 18.4µM | 18.4µM | i | i
CC(=O)NCCc1nc2ccccc2n1CCOc1ccc(C)cc1 | i | i | ? | ? | i | i
c1ccc(Oc2ccc(-c3ccnc4nc(N5CCOCC5)nn34)cc2)cc1 | i | -67.6 | 16.4µM | 14.6µM | nt | i
O=C(c1ccco1)N1CCN(C(=O)c2ccc(-c3ccc([N+](=O)[O-])cc3)o2)CC1 | i | i | ? | 23µM | i | i
O=C1C=C(c2ccccc2)CC(c2cccs2)C1n1cnc([N+](=O)[O-])c1 (centres undefined) | i | i | ? | ? | i | i
CCc1cccc(NC(=O)C2CCCC2)c1 | i | i | i | i | i | i
SMILES | DRD3 antagonist | IL1B secr inh | TDP1 cell noCPT | DT40 TDP1 CPT | ClpP mod | DRD3 agonist
O=C(C1CC(=O)N(c2ccccc2)C1)N1CCCCCC1 (centres undefined) | i | i | i | i | i | i
Cn1ccc2c(-c3ccc(C(C)(C)C)cc3)cc3c(c21)C1CCC3O1 (centres undefined) | i | i | 23.1µM | ? | i | i
Cc1ccc(-c2cc(C(=O)NCc3ccco3)c3ccccc3n2)s1 | i | i | ? | ? | 32µM | i
CCOC(=O)C1(C)CCCN1C(=O)c1cccc2ccccc12 (centres undefined) | i | i | 18.4µM | 11.6µM | i | i
CCOC(=O)c1c(C)oc2nc(C)nc(N3CCN(c4ccccc4F)CC3)c12 | nt | nt | 7.3µM | 15µM | i | i
CCn1cc(C(=O)OCC(=O)Nc2ccc(C)c(Cl)c2)c(=O)c2ccc(C)nc21 | nt | nt | i | i | i | i
CCNC(=S)Nc1cccc(F)c1C | i | i | i | i | nt | i
CC1Sc2ccc(S(=O)(=O)CCC(=O)NCc3cccs3)cc2NC1=O (centres undefined) | i | i | i | i | i | i
